PubChem BioAssay (NCI)
Compounds without any hit were thinned out: in the full panel of roughly 83,000, 20% have a hit.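 Step 1: grow cells in 96-well plates. Step 2: add test compound at a single concentration. Step 3: incubate 48 h. Step 4: record percent growth.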 Values without a mark were called inactive. Active and inactive are the calls of the source. Rule for the calls: active = growth percent below 10; inactive = the rest.

tested on: A498 renal; experiment: NCI-60 one-dose screen, 48 h (100 = growth as untreated, 0 = no growth, -100 = all killed); details: 10 µM unless noted

SMILES | growth
COc1ccc2c(c1)C(=O)c1c-2c(=O)n(CCCCCCC(=O)NO)c2ccccc12 | -67.8% (active)
CCC(C)(C)C(=O)O[C@H]1C[C@@H](C)C=C2C=C[C@H](C)[C@H](CC[C@@H]3C[C@@H](O)CC(=O)O3)[C@H]21 | -38.8% (active)
CCC1=C(c2ccc(OC)cc2)C(C)(C)Oc2c1ccc(O)c2CN1CCCC1 | 58.4%
CCCCCCCCCCCCCCCCCC1=NC(C)(C)CN1CCO | 117%
O=C(Nc1ccc(Cl)cc1)Nc1ccc(Nc2nncc3ccccc23)cc1 | 24.5%
COc1cc(C2C=C(c3ccc(C)cc3)Nc3nc(SC)[nH]c(=O)c32)ccc1Oc1ccnc2cc(Cl)ccc12 (stereo unspecified) | 71.7%
C=C(C[C@@](O)(C(=O)Oc1ccccc1)C(=O)C1CCCCC1)c1ccccc1 | 106%
CCCCCCCC1(C)NC(=O)NC1=O (stereo unspecified) | 103%
CCOC(=O)c1c(C)c(C(=O)OCC)n(C)c1C | 83.9%
CCc1[nH]nc(-c2ccc(OC)cc2)c1-c1ccccc1OCCN(CC)CC | 80.7%
COc1ncc(-c2ccc3nccc(C#CCN4CCN(S(C)(=O)=O)CC4)c3c2)cc1NS(=O)(=O)c1ccc(F)cc1F | -52.9% (active)
COc1ccc2c(c1)C(=O)c1c-2c(OCCCN(C)C)nc2cc(Br)ccc12 | 76.3%
N#Cc1c(N)[nH]c(S)c1C#N | 76.2%
CC(O)c1nc2c(c(=O)n(C)c(=O)n2C)n1C (stereo unspecified) | 105%
Cc1ccc(NC(=O)Nc2ccc(-c3cccnc3)cc2N2CCC(CO)CC2)cc1 | -36.2% (active)
CCCCCCCCCCCCCCCCN=C(CC(=O)O)C(=O)O | 95.6%
COc1ccc(CCN2CCCN3C2=Nc2ccccc2S3(=O)=O)cc1 | 0.819% (active)
Cc1nnc(Nc2ccc(NC(=O)Nc3ccc(Cl)cc3)cc2)c2ccccc12 | 35.4%

SMILES | growth
CCCCCCCCCCSc1ncnc2nc[nH]c12 | 61.4%
C=C(C[C@](O)(C(=O)/C=C/c1ccc(Cl)cc1)C(=O)OC)c1ccccc1 | 97.1%
O=C(/C=C/c1ccccc1Cl)c1ccc(O)cc1 | 91.9%
CC(=O)NC1(C(=O)O)CCCC1 | 105%
CCOC(=O)c1cc(-c2cccnc2)nc2c(Cl)cc(Cl)cc12 | 103%
O=C1C(=O)c2ccc(Br)cc2-c2cc(Br)ccc21 | 115%
CCN1CCN(c2cc(-c3cn[nH]c3-c3cc(C)cc(OC)c3)nc(-c3cccnc3)n2)CC1 | 15.1%
ClC1=C(Cl)C(Cl)=C(Cl)C1=C/C=C/c1ccccc1 | -87.4% (active)
O=C(CN1CCCCC1)Sc1nnc2sc3ccccc3n12 | 107%
CN1CCN(Cc2ccc(NC(=O)c3[nH]ncc3Nc3ccnc4ccnn34)cc2)CC1 | 74.4%
CC1=CC(=O)C(C(C)=Nc2ccccc2Cl)C(=O)O1 (stereo unspecified) | 85.7%
CSc1ncc2ncn(C3OC(CO)C(O)C3O)c2n1 (stereo unspecified) | 99.6%
COc1ccc2nc3cc(Cl)ccc3c(Nc3cc(C(C)C)c(O)cc3C)c2c1 | 60.2%
c1cnc2ccc3ncccc3c2c1 | 96.5%
O=C(Nc1ccc(Cl)cc1)Nc1ccc(Oc2nncc3ccccc23)cc1 | 24.5%
CCCCCCCC/C=C/CCCCCCCC1=NC(C)(C)CN1CCO | 89.2%
CN(CC(=O)N(Cc1ccc(C2CCCCC2)cc1)c1ccc(C(=O)O)cc1)S(=O)(=O)c1c(F)c(F)c(F)c(F)c1F | 93.4%
CCN(CC)CCCNCCCNc1cc(OC)cc2cccnc12 | 76.4%
